# High-throughput results (PubChem BioAssay)
# Hits are enriched below; roughly 1.6% of the tested compounds scored in any of these assays.
# V-ATPase pH – yeast V-ATPase proton transport regulation by pHLuorin | response, % at 10 µM | 0.37% of 350,000 active | AID 504577 | S. cerevisiae, pHLuorin cytosolic pH fluorescence; in the data active means response mostly above about 7.3%, no sharp cut-off; inactive means mostly below about 5.4%; further: actives read high
# PG9 binder – PG9 antibody binding by small molecule; TR-FRET gp120-PG9 antibody binding; inhibition, % at 6.7 µM; 0.43% of 360,000 active; AID 624416; in the data active means inhibition above about 8.5%
# NR1D1 modulator – modulators of human Rev-erb alpha DNA binding | Rev-erbα–FITC-DNA binding, fluorescence polarization, 90 min | activity, % at 10 µM | 0.79% of 370,000 active;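 active means activity above about 14%, limit read from the data; passing the limit was not always enough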;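 further: 0% = DMSO wells with 35 nM protein and 100% = DMSO wells with 750 nM protein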
# NPR1 activator – GC-A (human) enzyme activation. P16066. HEK293 GC-A cells, cGMP TR-FRET, EC30 ANP; 0% at EC30 ANP, 100% saturating ANP. activation, % at 10 µM. 0.14% of 370,000 active; in the data active means activation above about 40%
# Target sequence (P16066 whole entry, looked up): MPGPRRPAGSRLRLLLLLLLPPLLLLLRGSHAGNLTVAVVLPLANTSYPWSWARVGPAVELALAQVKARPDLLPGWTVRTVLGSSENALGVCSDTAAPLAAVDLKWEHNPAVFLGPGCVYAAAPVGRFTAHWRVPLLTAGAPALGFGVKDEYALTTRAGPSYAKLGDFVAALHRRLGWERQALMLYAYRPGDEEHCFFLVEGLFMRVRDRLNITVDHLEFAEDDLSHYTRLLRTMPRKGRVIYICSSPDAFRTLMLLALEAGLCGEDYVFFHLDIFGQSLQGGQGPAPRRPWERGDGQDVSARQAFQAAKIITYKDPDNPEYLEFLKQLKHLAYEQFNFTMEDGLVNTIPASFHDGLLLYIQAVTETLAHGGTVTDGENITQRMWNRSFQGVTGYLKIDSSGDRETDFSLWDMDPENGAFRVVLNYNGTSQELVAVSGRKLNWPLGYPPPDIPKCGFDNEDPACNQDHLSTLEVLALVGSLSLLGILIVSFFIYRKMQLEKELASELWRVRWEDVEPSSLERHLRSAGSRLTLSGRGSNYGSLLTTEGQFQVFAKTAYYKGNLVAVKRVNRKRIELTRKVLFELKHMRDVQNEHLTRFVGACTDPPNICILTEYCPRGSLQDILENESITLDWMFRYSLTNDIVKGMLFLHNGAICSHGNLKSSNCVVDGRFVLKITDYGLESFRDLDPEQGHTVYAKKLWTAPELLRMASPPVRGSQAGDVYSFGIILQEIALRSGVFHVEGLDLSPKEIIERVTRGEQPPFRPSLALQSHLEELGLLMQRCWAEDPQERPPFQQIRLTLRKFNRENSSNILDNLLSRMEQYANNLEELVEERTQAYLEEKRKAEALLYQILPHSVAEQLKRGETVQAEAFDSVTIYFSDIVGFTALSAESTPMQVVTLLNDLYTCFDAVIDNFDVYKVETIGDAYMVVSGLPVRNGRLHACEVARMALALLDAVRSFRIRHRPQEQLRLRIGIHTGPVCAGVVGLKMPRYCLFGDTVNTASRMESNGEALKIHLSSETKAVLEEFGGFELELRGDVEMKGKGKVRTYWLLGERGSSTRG
# NPR2 activator – GC-B (human) receptor activation; P20594; activation, % at 10 µM; AID 1920062; HEK293-GC-B cells, CNP EC30, cGMP TR-FRET; 0% at EC30 CNP, 100% saturating CNP; 0.11% of 370,000 active;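 active means activation at 10 µM reaching about 35% in either raw or pattern-adjusted values, limit read from the data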
# Rev-erbA confirm – confirmation of modulators of human Rev-erb alpha DNA binding; shares compounds with NR1D1 modulator; Rev-erb alpha FITC-DNA binding, fluorescence polarization, 90 min; activation, % at 25 µM; 61% of 3,000 active;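 active means activation at or above a set limit, or at least 3 SD above the negative control mean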;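 further: 0% = 35 nM protein with DMSO and 100% = 750 nM protein high control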
# RORg DNA counter – affects RORgamma DNA binding in a Rev-erb alpha counter-screen | 8% of 910 active | shares compounds with NR1D1 modulator | purified RORgamma protein-FITC-DNA binding, fluorescence polarization | IC50, µM | AID 1259320;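 active means Compounds whose fitted half-maximal concentration for disrupting protein-DNA binding is below 10 micromolar; the record names Rev-erb in its text, so the target is in doubt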
# * marks the source's active call; other numbers are inactive results; x = no result given.
SMILES,V-ATPase pH,PG9 binder,NR1D1 modulator,NPR1 activator,NPR2 activator,Rev-erbA confirm,others
COc1cc2nc(-c3ccccc3)nc(N3CCCC3)c2cc1OC,x,-3,42*,-5,-13,25*,
C=CCN(CC#CCN(C)C(=O)c1cccn1C(=O)OC(C)(C)C)Cc1ccc(OC)cc1OC,x,x,3,-12,-12,x,
O=C(NC(=S)Nc1ccc2oc(-c3ccncc3)nc2c1)c1ccccc1F,-3,-1,37*,-16,22,16,
CCOc1ccc(NC(=O)CCSc2ccc(C)cc2)cc1,4,0,1,2,5,x,
COC(=O)[C@]12C[C@H](CC(=O)NCc3ccc(C)o3)C(=O)N(Cc3ccco3)C1=C[C@H](COCc1ccccc1)O[C@@H]2C,x,x,-4,-4,4,x,
O=C(Nc1nnc(-c2ccc(F)cc2)s1)C1CCN(S(=O)(=O)c2ccc(Cl)cc2)CC1,0,-1,121*,15,-1,14,
O=C(OC12CCCN(C1)/C(=C/c1cccnc1)C2)c1ccc(F)cc1 (stereo unspecified),x,x,-1,0,-2,x,
COc1ccc(NC(=O)c2oc3ccccc3c2NC(=O)COc2ccccc2OC)c(OC)c1,-3,-2,42*,11,4,31*,
CN(C)/C=N/c1c(C#N)cnn1-c1nc2ccccc2s1,-5,2,50*,-3,1,19*,
Cc1cccc(N2CCN(c3ccc4cc(S(=O)(=O)N5CCCCC5)ccc4n3)CC2C)c1 (stereo unspecified),-1,0,78*,3,5,49*,RORg DNA counter=>40
C[C@]12C=CC(=O)C=C1CCC1C2[C@@H](O)C[C@@]2(C)C1CC[C@]2(O)C(=O)COP(=O)(O)O (stereo partly specified),x,x,4,x,x,x,
CC(=O)O[C@]1(C(C)=O)CCC2C3C=C(Cl)C4=CC(=O)[C@@H]5C[C@@H]5[C@]4(C)C3CC[C@@]21C (stereo partly specified),x,x,-8,x,x,x,
Cc1sc(NC(=O)c2oc3ccccc3c2C)c(C#N)c1C,-4,x,226*,9,-6,283*,
O=C(NCCNC(=O)c1cc(F)cc(F)c1)c1cc(F)cc(F)c1,1,-1,-1,2,-2,x,
COC(=O)c1cn(NC(=O)Cc2ccc(OC)c(OC)c2)c(=O)c2ccccc12,-1,1,12*,-2,-4,0,
CCOC(=O)c1sc(=NC(=O)c2ccc(OC(C)C)cc2)n(C)c1C,-1,0,44*,36,2,38*,RORg DNA counter=4.4*
C=CCN1[C@H](C)COc2cccc(F)c2S1(=O)=O,x,x,-6,5,0,x,
CCc1cc2cc3c(cc2nc1SCC(=O)Nc1c[nH]c(=O)[nH]c1=O)OCO3,-1,1,187*,-10,-7,172*,RORg DNA counter=>40
COc1ccc(CCNC(=O)Cn2ncc3c2-c2cc(C)ccc2OC3)cc1,x,x,-6,-10,-1,x,
Fc1ccc(CSc2ncnc3c2oc2ccccc23)cc1,0,2,290*,-3,-9,284*,RORg DNA counter=>40
C[n+]1cc(C(=O)N2CCCCC2)ccc1/C=C/c1c[nH]c2ccccc12,2,-10,75*,-13,-13,58*,RORg DNA counter=>40
COc1cc(C(=O)NCc2cccnc2)ccc1OCC(=O)Nc1cccc(C(F)(F)F)c1,6,0,18*,2,-3,7,
Cc1nn(CCC(=O)NNC(=O)Nc2ccc(F)cc2)c(C)c1[N+](=O)[O-],x,x,7,-5,-4,x,
C[C@H]1[C@@H](N(C)CC2CCCCC2)CC[C@@]23CCCN2C(=O)CCC[C@@H]13,x,x,3,-2,-3,x,
COc1ccc(-c2cc(-c3cccs3)c(C#N)c(SCC(=O)NCc3ccccc3OC)n2)cc1,1,2,46*,-1,2,26*,
CC(=O)Nc1ccc(Nc2cc(C)nc3c(-c4ccc(Cl)cc4)c(C)nn23)cc1,-1,0,19*,2,4,7,
CN(C)c1ccc(C(=O)OCC(=O)NCCNC(=O)COC(=O)c2ccc(N(C)C)cc2)cc1,-2,-4,6,0,-1,x,
